Measured potencies and affinities stand elsewhere.
How the values were obtained:
Klebsiella pneumoniae = conditions: Concentration 32 ug.mL-1;; ASSAY_TEST Inhibition of Bacterial Growth; detection method Absorption (OD600); MEDIA CAMHB; plate type 384well; NBS; CORNING #3640; time 18 hr
Candida albicans = conditions: Concentration 32 ug.mL-1; ASSAY_TEST Inhibition of Fungal Growth; detection method Absorption (OD530)
Cryptococcus neoformans = conditions: Concentration 32 ug.mL-1; ASSAY_TEST Inhibition of Fungal Growth; detection method Resazurin; Absorption (OD600-OD570); plate type 384well; NBS; CORNING #3640

Row | SMILES | Inhibition (Klebsiella pneumoniae) | Inhibition (Candida albicans) | Inhibition (Cryptococcus neoformans)
1 | Cc1cccc(N(C)C(=O)Cn2nc3cc(C)nc(Nc4ccc(C)c(F)c4)n3c2=O)c1 | 20.18% | 4.24% | -1.47%
2 | Cc1cccc(NC(=O)Cn2nc3c(SC4CCCCC4)nccn3c2=O)c1C | 7.9% | -1.44% | -15.81%
3 | CCCCOc1ccc(-c2cc3c4nnc(SCC(=O)NCc5ccc(OC)cc5)n4ccn3n2)cc1 | 6.37% | 17.75% | -16.44%
4 | Cc1cccc(CN(c2ccc(Cl)cc2)S(=O)(=O)c2cccn3c(C)nnc23)c1 | 9.48% | 1.95% | -9.68%
5 | COc1cccc(-n2ccn3c(SCc4ccccc4Cl)nnc3c2=O)c1 | 8.33% | 2.81% | -13.51%
6 | Cc1cc(C)c(NC(=O)Cn2nc3ccc(-c4ccc(C)c(C)c4)nn3c2=O)c(C)c1 | -8.22% | 0.76% | -13.99%
7 | Cc1nnc2ccc(S(=O)(=O)N(Cc3cc(F)cc(F)c3)c3ccc(F)cc3)cn12 | 7.75% | 0.47% | -6.16%
8 | O=c1c2nnc(SCc3ccccc3)n2ccn1-c1ccc(Br)cc1 | 7.85% | 5.19% | -7.93%
9 | CSc1cccc(NC(=O)Cn2nc3ccc(SC4CCCCC4)nn3c2=O)c1 | 4.23% | 0.23% | -8.34%
10 | Cc1nnc2ccc(S(=O)(=O)N(Cc3ccccc3Cl)c3ccc(F)cc3)cn12 | 0.63% | 5.22% | -2.96%
11 | COc1cccc(CN(c2cccc(C)c2)S(=O)(=O)c2ccc3nnc(C)n3c2)c1 | 4.27% | 0.75% | -14.81%
12 | Cn1c(=O)c2ccc(C(=O)NC3CCCCC3)cc2n2c(=O)n(Cc3cccc(C(F)(F)F)c3)nc12 | 16.04% | 1.42% | -24.7%
13 | Cc1cccc(Oc2nccn3c(=O)n(CC(=O)Nc4cccc(C(F)(F)F)c4)nc23)c1C | 9.81% | 16% | -8.68%
14 | COc1ccc(OC)c(NC(=O)Cn2nc3ccc(-c4ccc(C)cc4)nn3c2=O)c1 | 1.76% | 0.83% | -12.04%
15 | O=C(CSc1nnc2c(=O)n(-c3ccc(Br)cc3)ccn12)Nc1cccc(Cl)c1 | 6.37% | 6.02% | -15.78%
16 | Cc1ccc(Sc2nccn3c(=O)n(CC(=O)N4CCN(c5ccc(F)cc5)CC4)nc23)c(C)c1 | -6.63% | 1.39% | -106.74%
17 | CCc1nnc2ccc(S(=O)(=O)N(Cc3ccc(F)cc3)c3ccc(OC)cc3)cn12 | 5.94% | -0.37% | -3.5%
18 | O=C(Cn1nc2c(SCc3ccccc3)nccn2c1=O)NC1CCCC1 | 3.94% | 1.33% | -3.97%
19 | CCCn1c(=O)c2sccc2n2c(CCC(=O)NC(C)C34CC5CC(CC(C5)C3)C4)nnc12 (stereo not drawn) | 1.34% | 7.2% | -25.73%
20 | CCCCn1c(=O)c2sccc2n2c(CCC(=O)NC(C)C34CC5CC(CC(C5)C3)C4)nnc12 (stereo not drawn) | 12.08% | -2.51% | -27.66%
21 | CCOc1ccc(NC(=O)Cn2nc3c(N4CCCC4)nccn3c2=O)cc1 | 9.68% | 0.82% | -8.38%

Row | SMILES | Inhibition (Klebsiella pneumoniae) | Inhibition (Candida albicans) | Inhibition (Cryptococcus neoformans)
22 | Cc1c(Cl)cccc1NC(=O)Cn1nc2c(SCc3ccccc3)nccn2c1=O | 1.96% | 2.12% | -7.14%
23 | COc1ccc(CNC(=O)CCc2nnc3ccc(-c4ccccc4)nn23)cc1OC | 15.01% | -1.16% | -12.03%
24 | O=C(Cn1nc2c3cc(-c4ccc(Cl)cc4)nn3ccn2c1=O)Nc1ccc(F)cc1 | 10.41% | 1.82% | -10.24%
25 | Cc1nnc2c(=O)n(CC(=O)Nc3ccccc3Cl)c3ccccc3n12 | 0.78% | 1.36% | -5.67%
26 | Cc1ccc(C)c(Cn2nc3n(CC(C)C)c(=O)c4sccc4n3c2=O)c1 | 7.9% | -1.65% | -8.63%
27 | CCCCOc1ccc(-c2cc3c4nnc(SCC(=O)Nc5cccc(C)c5C)n4ccn3n2)cc1 | 1.05% | -0.05% | -18.62%
28 | COc1cccc(Sc2nc3ccccc3n3c(=O)n(CC(=O)Nc4cc(C)cc(C)c4)nc23)c1 | 4.15% | 5.74% | -11.67%
29 | Cc1ccc(C)c(CSc2nnc3c(=O)n(-c4ccc(F)c(F)c4)ccn23)c1 | -0.25% | 0.45% | -4.36%
30 | Cc1ccc(NC(=O)Cn2nc3c(SC4CCCCC4)nccn3c2=O)cc1F | 13.26% | -0.51% | -26.18%
31 | CCCCc1ccc(NC(=O)Cn2nc3c(Sc4ccccc4CC)nccn3c2=O)cc1 | -8.8% | 24.82% | -8.24%
32 | O=c1c2sccc2n2c(=O)n(Cc3ccc(Br)cc3)nc2n1Cc1cccs1 | -4.09% | 49.64% | -28.37%
33 | COc1ccc(NC(=O)CSc2nnc3ccc(C(=O)Nc4cccc(F)c4)cn23)cc1 | 4.36% | 3.08% | -2.63%
34 | O=C(CSc1nnc2c(=O)n(-c3ccc(Br)cc3)ccn12)c1ccc(F)cc1 | 7.31% | 5.26% | -8.48%
35 | Cc1cccc(NC(=O)Cn2nc3ccc(-c4ccc(Cl)cc4)nn3c2=O)c1C | 8.72% | 0.72% | -12.84%
36 | COc1ccc(Cl)cc1NC(=O)Cn1nc2c3cc(-c4ccc(C)cc4)nn3ccn2c1=O | 5.55% | 14.91% | -9.24%
37 | N#CCSc1nnc2c(=O)n(-c3ccccc3)ccn12 | 18.13% | 2.9% | -7.27%
38 | O=c1c2sccc2n2c(=O)n(Cc3cccc(Cl)c3)nc2n1CCc1ccccc1 | 11.95% | 1.58% | -33.74%
39 | COc1ccc(NC(=O)Cn2nc3cc(C)nc(Nc4ccc(F)c(C)c4)n3c2=O)cc1 | 10.41% | 4.68% | -7.34%
40 | COc1ccc(-c2cc3c4nnc(CCC(=O)NCCc5ccccc5)n4ccn3n2)cc1 | 3.81% | 3.45% | -16.37%
41 | Cc1ccc(Cn2nc3c(=O)n(-c4cccc(F)c4)ccn3c2=O)cc1 | 1.12% | 5.68% | -10.74%
42 | CCc1ccc(NC(=O)CSc2nnc3ccc(C(=O)Nc4cccc(F)c4)cn23)cc1 | 0.94% | 1.65% | -4.96%

Row | SMILES | Inhibition (Klebsiella pneumoniae) | Inhibition (Candida albicans) | Inhibition (Cryptococcus neoformans)
43 | Cc1c(Cl)cccc1-n1ccn2c(=O)n(Cc3cccc(Cl)c3)nc2c1=O | 5.86% | 2.56% | -15.28%
44 | COc1ccc(-c2cc3c4nn(CC(=O)Nc5cccc(C)c5)c(=O)n4ccn3n2)cc1 | 3.49% | 3.36% | -17.04%
45 | CCc1ccccc1NC(=O)Cn1nc2c(Sc3ccc(C)cc3C)nccn2c1=O | 5.69% | 0.47% | -23.87%
46 | COc1ccc(-c2cc3c4nnc(SCC(=O)NCc5cccc(OC)c5OC)n4ccn3n2)cc1 | 6.86% | 0.88% | -15.85%
47 | O=C(Cn1nc2c(N3CCOCC3)nccn2c1=O)Nc1cccc(C(F)(F)F)c1 | 0.9% | 5.11% | -4.42%
48 | Cc1ccc(C)c(Cn2nc3c(=O)n(-c4ccc(C)c(C)c4)ccn3c2=O)c1 | 6.6% | 1.95% | -10.52%
49 | CCCCn1c(=O)c2sccc2n2c(=O)n(CC(=O)c3ccc(C)cc3C)nc12 | 10.99% | -0.48% | -20%
50 | Cc1cc(C)c(NC(=O)Cn2nc3ccc(Sc4cccc(F)c4)nn3c2=O)c(C)c1 | 1.06% | 2.95% | -10.61%
51 | COc1ccc(NC(=O)Cn2c(=O)c3nnc(C(C)C)n3c3ccccc32)cc1Cl | 7.18% | 3.46% | -13.11%
52 | Cc1ccc(NC(=O)CSc2nc3ccccc3n3c(C)nnc23)c(Br)c1 | 14.29% | 22.27% | -9.59%
53 | CCc1ccc(NC(=O)Cn2nc3n(Cc4cccs4)c(=O)c4sccc4n3c2=O)cc1 | 9.1% | 35.62% | -2.93%
54 | CC(C)c1ccc(NC(=O)Cn2nc3c(SCc4ccccc4)nccn3c2=O)cc1 | 2.82% | 10.67% | -15.97%
55 | Cc1ccc(NC(=O)Cn2nc3ccc(-c4ccc(Cl)cc4)nn3c2=O)cc1F | 2.59% | -1.16% | -2.55%
56 | Cc1ccc(NC(=O)CSc2nc3ccccc3n3cnnc23)c(Br)c1 | 0.14% | 3.27% | -26.85%
57 | O=S(=O)(c1ccc2nncn2c1)N(Cc1cc(F)cc(F)c1)c1cc(F)cc(F)c1 | -2.94% | 0.05% | -3.18%
58 | COc1ccccc1N1CCN(C(=O)Cn2nc3ccc(-c4ccc(Cl)cc4)nn3c2=O)CC1 | 12.66% | -1.54% | -12.15%
59 | CSc1ccc(CNC(=O)Cn2nc3c(N4CCN(c5ccccc5)CC4)nccn3c2=O)cc1 | 15.47% | 1.95% | -6.85%
60 | COc1cc(OC)c(NC(=O)Cn2nc3c(N4CCOCC4)nccn3c2=O)cc1Cl | 1.91% | 3.65% | -8.41%
61 | COc1cccc(CSc2nnc3c(=O)n(-c4ccc(Br)cc4)ccn23)c1 | 8.64% | 19.07% | -13.83%

— ChEMBL document CHEMBL4513146, “CO-ADD screening of Karazin Kharkiv National University (Ukraine) compounds”
